ID4 SMM: ID4 (human) binding; P47928; actives 1.2% (n = 31,000); calls only; small molecule microarray, Flag-ID4 binding, fluorescence F/B; call rule not given here;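 note: a binder raises fluorescence above local background on the spot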
Target sequence (P47928 whole entry, looked up): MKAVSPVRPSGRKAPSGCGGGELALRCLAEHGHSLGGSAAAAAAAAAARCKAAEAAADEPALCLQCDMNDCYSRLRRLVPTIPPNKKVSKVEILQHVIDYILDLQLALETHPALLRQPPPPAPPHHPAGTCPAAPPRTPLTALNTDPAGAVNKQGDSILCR
p53 PUMA act: mutant p53 pathway reactivation; SW480 PUMA-promoter luciferase; activation, % at 9.98 µM; actives 1.5% (n = 28,000); AID 624151; in the data active = activation above about 52%
Hits are given with their value. Most compounds without a hit are left out; they make up all but 2.2% or so of the library.

COC(=O)c1cc2c(cn1)[nH]c1ccccc12 was read as ID4 SMM inactive and p53 PUMA act inactive.
CCCCCc1cc(OC)c(CC=C(C)C)c(O)c1C(=O)O was read as p53 PUMA act inactive.
Cc1c(C(=O)c2cccc3ccccc23)c2cccc3c2n1[C@@H](CN1CCOCC1)CO3 was read as ID4 SMM active and p53 PUMA act inactive.
NC(=NCc1ccc(Cl)cc1)SCCCc1cnc[nH]1 was read as ID4 SMM inactive and p53 PUMA act inactive.
`CC(C)(O)CCC(=O)[C@](C)(O)[C@H]1[C@H](O)C[C@@]2(C)[C@@H]3CC=C4C(C=C(O[C@@H]5O[C@H](CO)[C@@H](O)[C@H](O)[C@H]5O)C(=O)C4(C)C)[C@]3(C)C(=O)C[C@]12C` (stereo not given in full) gave ID4 SMM inactive and p53 PUMA act inactive.
`COC1=CC(=O)O[C@@H](CCc2ccc3c(c2)OCO3)C1` gave ID4 SMM inactive and p53 PUMA act inactive.
For COC1=CC(=O)O[C@@H](/C=C/c2ccccc2)C1 the results were ID4 SMM inactive and p53 PUMA act 77.6.
Screening CCOC(=O)c1cc2c(cn1)[nH]c1ccccc12 returned ID4 SMM inactive and p53 PUMA act 65.3.
`Clc1ccc(C(c2ccc(Cl)cc2)C(Cl)(Cl)Cl)cc1` gave ID4 SMM inactive.
